PubChem BioAssay (Tox21)
Inconclusive results are not listed. Active and inactive are the calls of the source. Unless noted, the call rests on the fitted dose curve; in most records, active means well fitted curve in the direction sought with a large enough effect in the repeat runs; inconclusive means weak or mixed curves; inactive means no such curve, though single readings can be large; an effect the other way counts as inactive or inconclusive.

Experiments:
[1] = qHTS assay to identify small molecule antagonists of the estrogen related receptor (ERR) signaling pathway - cell viability counter screen (AID 1224818); further: series mostly up to about 46 µM
How it was run: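 ERR cells, 2,000 per well, compound added after 6 h and incubated 17.5 h at 37 C. Viability read by CellTiter-Fluor fluorescence after a further 30 min at 37 C.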

[2] = qHTS assay to identify small molecule antagonists of the estrogen related receptor (ERR) signaling pathway (AID 1224819; further: nearly all actives have a fitted effect of over 50% in size; further: potency means the concentration at half of the fitted maximal effect)
How it was run: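 ERR reporter cell line (NTP) plated at 2,000 cells/well, settled 6 h at 37C/5% CO2, then exposed to LOPAC compounds for 18 h at 37C. One-Glo luciferase luminescence read after 30 min at room temperature.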

[3] = qHTS assay to identify small molecule agonists of the estrogen related receptor (ERR) signaling pathway (AID 1224820); further: potency means the concentration at half of the fitted maximal effect
How it was run: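 Cells: ERR line from NTP, 2,000/well. Pre-incubation 6 h, 37 C/5% CO2. Compound (DMSO) pin transfer, 18 h 37 C. One-Glo, 30 min RT, luminescence.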

[4] = test system: estrogen-related receptor alpha (ERRalpha) with PGC-1alpha coactivator, human; test: qHTS assay to identify small molecule antagonists of the estrogen related receptor signaling pathway with the pleiotropic PPARgamma coactivator (PGC) (AID 1224821; calls by dose curve; further: nearly all actives have a fitted effect of over 50% in size; further: potency means the concentration at half of the fitted maximal effect)
How it was run: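 Luminescent read-out (One-Glo, 30 min at room temperature) following 18 h treatment of PGC/ERR cells at 37 C with compounds delivered in DMSO. Cells had settled 6 h at 37 C/5% CO2 before dosing.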

[5] = qHTS assay to identify small molecule antagonists of the estrogen related receptor signaling pathway with the pleiotropic PPARgamma coactivator (PGC) cell viability counter screen (AID 1224822; further: potency means the concentration at half of the fitted maximal effect)
How it was run: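 PGC/ERR cells rested 6 h, then compound-treated 17.5 h at 37 C. CellTiter-Fluor added for 30 min at 37 C, viability measured by fluorescence intensity.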

[6] = qHTS assay to identify small molecule agonists of the estrogen related receptor signaling pathway with the pleiotropic PPARgamma coactivator (PGC) (AID 1224823); further: potency means the concentration at half of the fitted maximal effect
How it was run: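 Steps: plate PGC/ERR cells at 2,000 cells/well; incubate 6 h, 37 C/5% CO2; pin-transfer compounds (DMSO); incubate 18 h, 37 C; add One-Glo; 30 min RT; read luminescence.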

Measured: Potency

O=c1onc2cnc3ccccc3n12
inactive: all assays above

Cn1cc(C2=C(c3ccc(Cl)cc3Cl)C(=O)NC2=O)c2ccccc21
active: [2] 21100 nM
inactive: all other assays above

CCOC(=O)C12CC1/C(=N/O)c1ccccc1O2 (stereo not drawn)
inactive: all assays above

Nc1nc2c(nc(Br)n2C2OC3COP(=O)(O)O[C@@H]3C2O)c(=O)[nH]1 (stereo partly drawn)
inactive: all assays above

COc1cc(C(O)CO)ccc1OS(=O)(=O)O (stereo not drawn)
inactive: all assays above

COc1ccccc1CNCCCCCCNCCCCCCCCNCCCCCCNCc1ccccc1OC
inactive: all assays above

Cc1nc(N=Nc2ccc(C(=O)O)cc2)c(COP(=O)(O)O)c(C=O)c1O
inactive: all assays above

Nc1nc2c(cnn2CCc2ccccc2)c2nc(-c3ccco3)nn12
inactive: all assays above

O=C1OC(=O)C2C3CCC(O3)C12 (stereo not drawn)
not listed: [5]
inactive: all other assays above

Brc1c(Br)c(Br)c2n[nH]nc2c1Br
active: [2] 22000 nM | [4] 21100 nM
inactive: all other assays above

CC(C)(C)c1cc(/C=C(\C#N)C(N)=S)cc(C(C)(C)C)c1O
inactive: [1] | [3] | [6]
active: [2] 2460 nM | [4] 2110 nM

S=C(Nc1ccccc1)Nc1nccs1
active: [4] 810 nM | [5] 335 nM
inactive: all other assays above

O=C(/C=C/c1ccc(O)cc1)c1ccc(O)cc1O
inactive: all assays above

CCCn1c(=O)[nH]c(=O)c2[nH]cnc21
inactive: all assays above

CCOC(=O)[C@H](CCc1ccccc1)N[C@@H](C)C(=O)N1[C@H](C(=O)O)C[C@H]2CCCC[C@@H]21
inactive: all assays above

NOCC(=O)O
inactive: all assays above

Nc1ccc(-c2ccc3ccccc3n2)cc1
active: [3] 2460 nM | [6] 1960 nM
inactive: all other assays above

CN1C2CCC1CC(OC(=O)C(O)c1ccccc1)C2 (stereo not drawn)
inactive: all assays above

NC(CCCP(=O)(O)O)C(=O)O (stereo not drawn)
inactive: all assays above

Brc1c(Br)c(Br)c2[nH]cnc2c1Br
active: [2] 19600 nM | [4] 6940 nM
inactive: [1] | [3] | [6]

CC(N)(C(=O)O)c1ccc(C(=O)O)cc1 (stereo not drawn)
inactive: all assays above

O=C(O)C1=CCNCC1
not listed: [5]
inactive: all other assays above

Fc1ccc(CN(C2=NCCN2)c2c(Cl)cccc2Cl)cc1
not listed: [5]
inactive: all other assays above

Cc1cc(Cn2cnc3c2C[C@@H](C(=O)O)N(C(=O)C(c2ccccc2)c2ccccc2)C3)ccc1N
inactive: all assays above

N#C/C(=C\c1ccc(O)c(O)c1)C(=O)NCCCNC(=O)/C(C#N)=C/c1ccc(O)c(O)c1
not listed: [5]
inactive: all other assays above

O=[N+]([O-])c1cccc2c(Br)[nH]nc12
not listed: [5]
inactive: all other assays above

COc1ccc(/C=C/C(=O)Nc2ccccc2C(=O)O)cc1OC
active: [3] 1680 nM
not listed: [4]
inactive: all other assays above

COC(=O)C1=CO[C@@H](O)[C@@H]2C(CO)=CC[C@H]12
not listed: [5]
inactive: all other assays above

NC1(C(=O)O)CCCCC1
inactive: [1] | [2] | [3] | [5]

Nc1nc(Nc2ccccc2)nc2c1ncn2[C@@H]1O[C@H](CO)C(O)[C@H]1O (stereo partly drawn)
active: [6] 1440 nM
not listed: [5]
inactive: all other assays above
